Hits are enriched below; roughly 2.3% of the tested compounds scored in any of these assays.
CHO-K1 Ca antag: M1 antagonist counterscreen hit in parental CHO-K1 cells. 360,000 tested, 0.6% active. ATP-induced calcium, Fluo-8 fluorescence. AID 602250. inhibition, % at 3 µM;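 active = inhibition above a per-plate cutoff, the plate's mean sample inhibition plus 3 SD, cut at about 24% in these data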;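 note: 0% = DMSO plus EC80 ATP and 100% = DMSO alone without ATP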
CHO-K1 Ca PAM: nonselective calcium activators in parental CHO-K1 cells, primary screen, counter-screen for M1 PAM project, cell-based, Fluo-8 calcium fluorescence, full deck, 1536-well. activation, % at 3 µM. 360,000 tested, 0.02% active. ATP EC20; 0% at ATP EC20, 100% at ATP max. AID 602247, 2012;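 active = activation above the run cutoff, the mean activation of all test compounds plus 3 SD, cut at about 40% in these data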;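 note: peak over basal fluorescence ratio in a 140 s read after ATP addition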
CHRM1 agonist: human M1 muscarinic receptor agonists, primary screen, Fluo-8 calcium fluorescence, CHO-K1 cells, HTS; CHO-K1 hM1, agonist mode; 0% DMSO, 100% acetylcholine EC100; activation, % at 3 µM; 360,000 tested, 0.33% active;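 active = activation above the run's mean compound activation plus 3 SD, cut at about 16% in these data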;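 note: peak over basal fluorescence ratio within a 140 s kinetic read after compound addition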
Target sequence (P11229 whole entry, looked up): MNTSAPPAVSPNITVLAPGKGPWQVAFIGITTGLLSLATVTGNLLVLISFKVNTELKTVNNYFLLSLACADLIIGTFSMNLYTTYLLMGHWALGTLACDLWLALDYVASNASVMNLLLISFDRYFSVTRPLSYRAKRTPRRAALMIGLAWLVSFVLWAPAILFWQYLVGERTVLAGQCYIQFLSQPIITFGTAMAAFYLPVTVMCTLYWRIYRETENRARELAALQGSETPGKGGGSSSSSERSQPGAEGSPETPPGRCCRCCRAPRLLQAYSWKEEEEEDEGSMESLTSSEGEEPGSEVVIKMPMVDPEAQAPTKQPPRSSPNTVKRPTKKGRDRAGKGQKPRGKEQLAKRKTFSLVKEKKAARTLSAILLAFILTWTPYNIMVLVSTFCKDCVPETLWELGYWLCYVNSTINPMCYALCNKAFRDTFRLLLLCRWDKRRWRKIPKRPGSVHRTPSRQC
CHRM1 antagonist: human M1 muscarinic receptor antagonists, primary screen, CHO-K1 cells, Fluo-8 calcium fluorescence, 1536-well; Muscarinic acetylcholine receptor M1 (Homo sapiens), P11229; inhibition, % at 3 µM; 360,000 tested, 1.3% active; CHO-K1 hM1, ACh EC80 antagonist; AID 588852, 2011;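 active = percent inhibition above its own plate's cutoff, namely the mean of that plate's compound wells plus 3 SD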;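 note: peak over basal fluorescence ratio during 140 s after agonist addition; 0% = ACh EC80 plus DMSO and 100% = DMSO alone without agonist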
CHO-K1 Ca ag: counter-screen for M1 agonists: effect in parental CHO-K1 cells | 360,000 tested, 0.48% active | Fluo-8 calcium fluorescence; scaled to maximal ATP response, vehicle zero | AID 602248, 2012 | activation, % at 3 µM; in the data active = activation above about 15%;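 note: untransfected CHO-K1 host cells lacking M1 receptor as counterscreen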
M1 PAM: human M1 muscarinic receptor positive allosteric modulators, primary screen, CHO-K1 cells, Fluo-8 calcium fluorescence, 1536-well | Muscarinic acetylcholine receptor M1 (Homo sapiens), P11229 | CHO-K1 hM1, ACh EC20; 0% = ACh EC20, 100% = maximal ACh | activation, % at 3 µM | 360,000 tested, 0.088% active; in the data active = activation above about 19%, passing the limit was not always enough
* hit, by the source's call; · = not tested or not shown.

SMILES	CHO-K1 Ca antag	CHO-K1 Ca PAM	CHRM1 agonist	CHRM1 antagonist	CHO-K1 Ca ag	M1 PAM
NCC1CC2c3ccccc3C1c1ccccc12 (stereo not given)	-2	1	-9	28*	2	-17
COc1ccccc1N1CCN(C(=O)C2CCCN(S(=O)(=O)c3ccc4c(c3)CCCN4C(C)=O)C2)CC1 (stereo not given)	8	-22	3	30	11	-15
CCN(Cc1ccccc1)S(=O)(=O)c1ccc(C(=O)N(CCCN(C)C)c2nc3cc4c(cc3s2)OCCO4)cc1	11	-2	-4	21*	10	-16
C[N+]1(CCOC(=O)C2(c3ccccc3)CCCC2)CCCCC1	-9	13	-6	100*	0	-23
O=C(O)Cc1ccc(S(=O)(=O)N2CCCC2)s1	4	-12	-2	-1	0	3
CC/C(=N\NC(=O)Cc1ccc(Br)cc1)c1cccs1	-9	-9	-3	13	0	-2
C=CCC1(CC=C)CCCN1C(=O)C1CCC(=O)N(CCc2ccccc2)C1 (stereo not given)	-8	4	-2	-11	0	4
CC1CC2(CCCCC2)N2C(=O)C(=O)c3cccc1c32 (stereo not given)	-13	18	17*	-9	-1	7
O=C(O)C(F)=C1c2ccccc2-c2ccccc21	4	-3	0	-18	1	18
CCc1ccc(NC(=O)C2CCC(CNC(=O)[C@@H]3Cc4ccccc4CN3)CC2)cc1 (stereo not given in full)	-15	-2	-2	4	5	-7
COc1ccccc1CN1C[C@@H]2C[C@@H](c3ccc(C)cc3)N3CCC[C@@]23C1=O	-7	23	-14	18	-1	-34
CCCCC1(C)NC(=O)N(CC(=O)N2CCc3ccccc32)C1=O (stereo not given)	-20	7	-6	-1	-1	2
O=C(O)c1cccc(-n2sc3ccccc3c2=O)c1	-11	23	-3	-2	1	10
CCOC(=O)CNC(=O)Cn1cnc2c(cnn2-c2ccc(C)cc2)c1=O	8	-13	-3	-15	0	6
C=CCN1C(=O)CSc2ccc(C(=O)NCc3ccc(F)cc3)cc21	-17	10	-3	15	5	-10
O=C(Nc1ccccc1)Nc1nc(-c2ccc(F)c(F)c2)cs1	20	-5	5	18	16*	-6
COc1cccc(NC(=O)C2CCCN(S(C)(=O)=O)C2)c1 (stereo not given)	0	6	1	-18	-1	5
CC(C)Cc1ccc(C(C)C(=O)Nc2ccccc2O)cc1 (stereo not given)	46*	-8	36*	69*	38*	-17
CCC(C)N1CCN(C(=O)C2CCN(S(=O)(=O)c3c(C)noc3/C=C/c3ccco3)CC2)CC1 (stereo not given)	10	-18	-6	80*	-1	-24
O=c1nc(-c2ccccc2)c2cc(SC(F)F)ccc2[nH]1	0	7	-2	-3	1	28*
COC(=O)C1(c2ccccc2)NC(c2cccs2)C2C(=O)N(c3ccccc3)C(=O)C21 (stereo not given)	-14	31	41*	-17	12	14
COc1cc(OC)cc(N(C(=O)CNC(=O)c2ccco2)C(C(=O)NCC2CCCO2)c2ccccc2)c1 (stereo not given)	-2	-1	0	17	6	-8
O=C(N/N=C\c1ccc([N+](=O)[O-])s1)C1COc2ccccc2O1 (stereo not given)	65*	-2	-2	-6	1	5
Clc1ccc(C2=Nn3c(nnc3-c3cccnc3)SC2)s1	27*	-5	1	-3	0	10
COc1ccc(NC(=O)CCN2CCN(S(=O)(=O)c3cc(Cl)ccc3Cl)CC2)cc1	-44	58*	9	-8	10	0
SMILES	CHO-K1 Ca antag	CHO-K1 Ca PAM	CHRM1 agonist	CHRM1 antagonist	CHO-K1 Ca ag	M1 PAM
CCOC(=O)C1(Cc2ccc(Cl)cc2)CCN(C(C)Cc2ccc(O)c(OC)c2)CC1 (stereo not given)	19	0	-5	39*	9	-17
Cc1nn(Cc2ccc(Cl)c(Cl)c2)c(C)c1NC(=O)c1cc(CC(C)C)on1	2	8	-8	29*	6	-21
COc1cc2c(-c3ccc4cc[nH]c4c3)c(-c3ccsc3)oc(=O)c2cc1OC	-8	2	-12	37*	0	-25
CC(C)NC(=O)N1CCN(c2ccncc2S(=O)(=O)N2CCOCC2)CC1	-1	10	-1	-14	0	-5
CCOC(=O)C1CCCN(C(=O)c2cccc(S(=O)(=O)N(C)c3ccc(C)cc3)c2)C1 (stereo not given)	2	-5	-1	37*	1	-13
Cc1ccc(OCC(=O)Nc2ccc(S(=O)(=O)N3CCCCC3)cc2)c([N+](=O)[O-])n1	-8	21	-4	45*	4	-22
OCC[C@@H]1C[C@H](O)[C@@H](O)[C@]2(OCc3ccc4ccccc4c32)O1	23	-2	-3	7	0	-2
CC(C)=CC(=O)N1CCC(n2nccc2NC(=O)CCc2ccccc2)CC1	40*	7	-6	3	0	-1
CN1C[C@@H]2C(c3ccc(Cl)nc3)C3(c4ccc(C#N)cc4)CC2(C3)[C@H]1c1ccccc1 (stereo not given in full)	-7	6	-13	55*	1	-38
CC(=O)NC(CC(=O)NNC(=O)c1cccs1)c1ccccc1 (stereo not given)	-4	16	-1	-12	1	10
CCN(CC)CCCNC(=O)c1cc(-c2ccccc2)c(N2CCCCC2)s1	-14	9	-9	55*	3	-25
Cc1cc(C)c(C#N)c(SCC(O)COc2ccc(Br)cc2)n1 (stereo not given)	-3	-5	-10	61*	4	-33
CCOC(=O)C1CCCN(C(=S)Nc2ccc(Nc3ccccc3)cc2)C1 (stereo not given)	4	1	78*	80*	0	-26
Nc1c(N(Cc2ccccc2)C(=O)COc2ccc([N+](=O)[O-])cc2)c(=O)[nH]c(=O)n1Cc1ccccc1	-5	-11	-4	3	0	3

Screens: PubChem BioAssay, The Scripps Research Institute Molecular Screening Center
